Values joined by “and” are separate entries in the source; they are usually repeats but may differ in a detail not shown here. Identical values can stand only once. Inconclusive results are not listed. Entries that show only a call come without a potency. Unmarked numbers belong to inactive results. Active and inactive are the calls of the source. Calls come from the whole dose curve.
Potency is the fitted concentration of half-maximal effect.

The assay can be described thus: qHTS assay for small molecules that induce genotoxicity in human embryonic kidney cells expressing luciferase-tagged ATAD5 - cell viability (AID 651634). Note: nearly all actives have a fitted effect of over 25% in size. The note with it: HEK293T ATAD5-luc cells viability, CellTiter-Fluor, 15.5 h; series mostly up to 83.3 µM; activity, negative = cytotoxicity: at the top concentration. An excerpt: National Center for Advancing Translational Sciences [NCATS]
NIH Chemical Genomics Center [NCGC]
U.S. Environmental Protection Agency [EPA]
National Institutes of Environmental Health Sciences [NIEHS]
National Toxicology Program [NTP]
U.S. Food and Drug Administration [FDA]
Enhanced Level of Genome Instability Gene 1 (ELG1; human ATAD5) protein levels increase in response to various types of DNA damage. Using a luciferase reporter-gene tagged with ElG1, a cell-based assay [developed by Kyungjae Myung, NHGRI, NIH] was used to measure the induction of ATAD5 in human embryonic kidney cells (HEK293T). So, increase in luciferase activity can be used to identify the compounds that cause genetic stress. In addition to genotoxicity, these cells were also used to test for cytotoxicity by measuring the protease activity within live cells.
Tox21 Assay Protocol Summary:
For cytotoxicity screening, 2,000 cells in 5 uL/well were dispensed into white, solid-bottom 1536-well plates using a Multidrop Combi (Thermo Scientific) dispenser. Following transfer of 23 nL compound or DMSO vehicle by a pin tool, the plates were incubated 15.5 hr at 37C and 5% CO2. 1 ul CellTiter-Fluor reagent (Promega, Madison, WI) was then added to each plate and following 30 min incubation at 37C, fluorescence intensity was quantified on a ViewLux CCD-based plate reader.
Background: Quantitative high-throughput screening tests each substance at several concentrations.
Turning to `CCCCC(CC)COC(=O)c1ccc(N(C)C)cc1` (stereo not given), the Potency entry was “inactive”.

For `CCCCOCCOCCO`, the Potency entry was “inactive”.

As for `Oc1ccc(O)cc1`, the Potency entry was “inactive”.

For the molecule `O=CCc1ccccc1`, the Potency entry is “inactive”.

`Cc1cccc([N+](=O)[O-])c1C`: the Potency entry was “inactive”.

On to `O=Cc1ccccc1O`, for which the Potency entry was “inactive”.

For `COc1cc([C@@H]2c3cc4c(cc3[C@H](O)[C@H]3COC(=O)[C@H]23)OCO4)cc(OC)c1OC`, the “activity, negative = cytotoxicity” value is -23.3%.

`Cc1c(OCC(F)(F)F)ccnc1CS(=O)c1nc2ccccc2[nH]1` (stereo not given): the Potency result is “inactive”.

Take `c1ccc2c(c1)Oc1ccccc1S2`: the Potency result is “inactive”.

Regarding `CC(=O)c1ccccn1`, the Potency entry is “inactive”.

Take `CCCCCCCCCC(=O)OC`: the Potency result was “inactive”.

`CC1=CCC(C(C)(C)O)CC1` (stereo not given): the Potency result is “inactive”.

For `O=C(Nc1ccc([N+](=O)[O-])cc1Cl)c1cc(Cl)ccc1O`, the Potency was 596 nM (active) and 2.43 µM (active).

Regarding `NNc1ccc(C(=O)O)cc1`, the Potency entry is “inactive”.

As for `Cc1cccc(N(C)C(=S)Oc2ccc3ccccc3c2)c1`, the Potency result is “inactive”.

`CN(C)C(=N)N=C(N)N`: the Potency entry was “inactive”.

With `c1cc(-c2ccncc2)ccn1`, the Potency result is “inactive”.

With `O=P(O)(O)O`, the Potency result was “inactive”.

Regarding `Cc1cc2nc3c(=O)[nH]c(=O)nc-3n(C[C@H](O)[C@H](O)[C@H](O)CO)c2cc1C`, the Potency entry was “inactive”.

Consider `Nc1ncnc2nc[nH]c12`, for which the Potency entry was “inactive”.

On to `CCCCNS(=O)(=O)c1ccccc1`, for which the Potency entry was “inactive”.

For the molecule `Nc1ccc(Nc2ccccc2)cc1`, the Potency result was “inactive”.

Turning to `COc1ccc(C(=O)CC(=O)c2ccc(C(C)(C)C)cc2)cc1`, the Potency result is “inactive”.

As for `Nc1ncn([C@@H]2O[C@H](CO)[C@@H](O)[C@H]2O)c(=O)n1`, the Potency is 750 nM (active) and 1.37 µM (active).

For `O=C(/C=C/c1ccccc1)OCc1ccccc1`, the Potency entry was “inactive”.

As for `c1ccncc1`, the Potency entry is “inactive”.

For `CC(C)CC(C)(O)C#CC(C)(O)CC(C)C` (stereo not given), the Potency entry is “inactive”.

With `Brc1cc(Oc2cc(Br)c(Br)c(Br)c2Br)c(Br)c(Br)c1Br`, the Potency result was “inactive”.

As for `Nc1ccccc1N`, the Potency entry is “inactive”.

With `C[Si](C)(C)O[Si](C)(C)C`, the Potency entry is “inactive”.

Take `Cc1ccc2c(n1)Oc1ccc(C(C)C(=O)OCC(=O)N(C)C)cc1C2` (stereo not given): the Potency entry is “inactive”.

As for `Clc1nc(Cl)c(Cl)c(Cl)c1Cl`, the Potency result was “inactive”.

Turning to `COC(=O)Nc1nc2ccc(S(=O)c3ccccc3)cc2[nH]1` (stereo not given), the “activity, negative = cytotoxicity” value is -13.9%.

As for `CCC(C)CO` (stereo not given), the Potency entry was “inactive”.

`S=C(NC1CCCCC1)NC1CCCCC1`: the Potency result is “inactive”.

In the case of `COc1ccc(OC)c(C(O)CNC(=O)CN)c1` (stereo not given), the Potency result was “inactive”.

`C[C@]12CCC(=O)C=C1CC[C@@H]1[C@@H]2C(=O)C[C@@]2(C)[C@H]1CC[C@]2(O)C(=O)CO`: the Potency result is “inactive”.

Turning to `CCOCCOCCO`, the Potency entry is “inactive”.

Take `CCC(C)(O)CCCC(C)C` (stereo not given): the Potency result was “inactive”.

On to `Cc1ccc(C)c(O)c1C`, for which the Potency result was “inactive”.

The values are drawn from PubChem BioAssay (Tox21).
